From PubChem
HT1080 IDH1KD tx: qHTS for induction of synthetic lethality in tumor cells producing 2HG: qHTS for the HT-1080-IDH1KD cell line; AID 686971, 2013; Potency, µM (top dose mostly 46.1 µM), without a hit: at the top dose activity, negative = toxicity, usual class: cytotoxic; 360,000 compounds, 2% hits; HT-1080 IDH1 knockdown viability, ATP luminescence, 48 h;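 also: potency is read from the fitted curve at half-maximal effect; 0% = DMSO wells and -100% = cell-free medium wells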
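% activity derives from luminescence (CellTiter-Glo), normalised to DMSO and no-cell wells. HT-1080-IDH1KD cells, 750/well, had 48 h compound exposure at 37 °C.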
IL1B secr inh: qHTS for Inhibitors of Inflammasome Signaling: IL-1-beta AlphaLISA Primary Screen. THP-1 LPS/ATP IL-1B secretion, AlphaLISA, 16 h; hits give low values. activity change, % at 57.5 µM. 360,000 compounds, 4.7% hits. AID 743279, 2014; in the data active = activity change below about -50%; inconclusive = mostly about -30% to -49%
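Secreted IL-1B measured by AlphaLISA bead assay after 16 h compound exposure of THP-1 cells; compounds (final up to 57.5 uM) added 1 h before LPS (250 ng/mL) and ATP (1.25 mM) stimulation; lower signal means less secretion.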
DT40 TDP1 no CPT: qHTS for Inhibitors of human tyrosyl-DNA phosphodiesterase 1 (TDP1): qHTS in cells in absence of CPT; DT40 Tdp1-/- hTDP1 cells, no CPT, ATP luminescence, 48 h; Potency, µM (highest dose often 46.2 µM), for the others: top-dose activity change, negative = growth inhibition, hits mostly inhibitors; 420,000 compounds, 15% hits; AID 686978, 2013; also: potency is read from the fitted curve at half-maximal effect; nearly all actives have a fitted effect of over 55% in size
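Growth of hTDP1-complemented DT40 Tdp1-knockout cells is measured by ATP luminescence after at least 48 hr compound exposure at 37 °C, with DMSO substituting for the 20 nM CPT used in the parallel screen.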
ELG1 repair inh: qHTS screen for small molecules that inhibit ELG1-dependent DNA repair in human embryonic kidney (HEK293T) cells expressing luciferase-tagged ELG1; 330,000 compounds, 2.3% hits; AID 504467, 2011; HEK293T ELG1-luciferase reporter, luminescence, 16 h; DNA damage induced by 5-fluorouridine; Potency, µM (doses to about 46.1 µM), inactives show at the top dose activity change, negative = inhibition, usual class: inhibitors; also: potency is read from the fitted curve at half-maximal effect; nearly all actives have a fitted effect of over 55% in size
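DMSO vehicle served as the neutral condition. Each well held 2,000 cells given 5-fluorouridine plus compound; after 16 hr at 37 °C/5% CO2, ONE-Glo was added and luciferase measured 30 min later.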
HT1080NT lethal: qHTS for induction of synthetic lethality in tumor cells producing 2HG: qHTS for the HT-1080-NT fibrosarcoma cell line; AID 686970, 2013; 360,000 compounds, 1.6% hits; Potency, µM (titrated, usually from 46.1 µM), inactives show at the top dose activity, negative = less viability, actives largely listed as cytotoxic; HT-1080-NT fibrosarcoma viability, CellTiter-Glo ATP luminescence, 48 h;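 also: NT is the 2HG producing partner of a matched IDH1 knockdown line; potency is read from the fitted curve at half-maximal effect; 0% = DMSO-treated cells and -100% = media-only wells without cells; nearly all actives have a fitted effect of over 55% in size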
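Luminescent CellTiter-Glo readout after 48 hours of compound exposure at 37 degrees C defined viability of HT-1080-NT cells. Activity was normalized to DMSO wells and cell-free media wells; concentration-response curves were fitted and assigned curve classes.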
DT40 TDP1 CPT: qHTS for Inhibitors of human tyrosyl-DNA phosphodiesterase 1 (TDP1): qHTS in cells in presence of CPT. chicken DT40 Tdp1-/-;hTDP1 cells + 20 nM CPT, ATP luminescence, 48 h. Potency, µM (top dose mostly 46.2 µM), for the others: top-dose activity change, negative = growth inhibition, hits mostly inhibitors. 420,000 compounds, 12% hits. AID 686979, 2013; also: potency is read from the fitted curve at half-maximal effect; nearly all actives have a fitted effect of over 55% in size
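Cell growth measured by CellTiter-Glo luminescence after a minimum 48 h, 37 C compound exposure with 20 nM CPT in Tdp1-knockout DT40 cells stably expressing hTDP1, seeded 400/well; qHTS titration format.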
The depositor's hits bear a star; ? = inconclusive; nt = not tested or not shown. An excerpt weighted towards active compounds, which were near 19% of everything screened. Unless noted, calls follow the shape of the dose curve; as a rule, active = well fitted curve in the direction sought with a large enough effect; inconclusive = small, poorly fitted or top-dose-only effect, or another doubt; inactive = no such curve, though single readings can be large; an effect the other way counts as inactive or inconclusive. Unless noted, % is scaled to controls: 0 for no effect and ±100 for the full control effect.

SMILES | HT1080 IDH1KD tx | IL1B secr inh | DT40 TDP1 no CPT | ELG1 repair inh | HT1080NT lethal | DT40 TDP1 CPT
Cc1ccc(C)c(N2CCN(c3nccn4nc(-c5ccc(Br)cc5)cc34)CC2)c1 | nt | nt | 6.3% | nt | nt | -4.2%
O=C(Cc1cccs1)NNC(=S)NC(=O)c1ccco1 | ? | 34.1 | 29.1µM* | ? | -15.8% | ?
Cn1c(CSCc2ccc(Cl)c(Cl)c2)nnc1SCC(=O)Nc1nccs1 | -19.3% | -9.1 | 18.4µM* | ? | -8.6% | 25.9µM*
C[C@H](CO)N1C[C@H](C)[C@@H](CN(C)S(C)(=O)=O)Oc2c(NC(=O)Nc3ccccc3)cccc2C1=O | -5.7% | -3.6 | ? | 5.0% | 4.7% | -5.7%
COc1ccc(NC(=O)C2=C(C)C(=O)OC23CCN(C(C)C)CC3)cc1Cl | nt | nt | -8.9% | nt | nt | -6.4%
c1cn2c(Nc3ccc4c(c3)OCCO4)c(-c3ccc(N4CCOCC4)cc3)nc2cn1 | -17.9% | -4.6 | -15.4% | ? | -1.0% | ?
COc1ccc2cc(CO)n(C)c2c1 | 10.8% | 27.4 | ? | 2.2% | 16.0% | 8.2µM*
Cc1cc(O)c(C(=O)/C=C/c2ccccc2Br)c(=O)o1 | -12.4% | -76.8* | ? | ? | -11.6% | ?
COc1cc2c(cc1OC)CN(Cc1cc(=O)oc3cc(C)c(Cl)cc13)CC2 | 15.5% | 24.2 | ? | -20.3% | 22.5% | -8.4%
CC(=O)Nn1cnc2c(c1=O)C1(CCCC1)Cc1ccccc1-2 | ? | 16.0 | 0.3% | 5.7% | 1.9% | -1.2%
CSc1ccc(CNCCCSc2ncccn2)cc1 | -15.8% | -68.5* | -22.4% | -5.1% | -7.1% | ?
Cc1ccc(S(=O)(=O)N2CC(CO)=CCC2c2ccccc2)cc1 (stereo not given) | 0.0% | -11.8 | ? | nt | 0.2% | ?
O=C(CCc1nc2ccccc2c(=O)[nH]1)N1CCCc2ccccc21 | -15.8% | 52.8 | 8.2µM* | ? | -20.2% | ?
Cc1c(OCc2ccccc2)c(=O)ccn1Cc1ccc(Cl)cc1 | ? | -17.7 | 16.4µM* | ? | ? | ?
COc1ccc(C(CNC(=O)c2ccc(C)o2)N2CCOCC2)cc1 (stereo not given) | 4.1% | 9.9 | -1.1% | 10.2% | 6.4% | 7.2%
CS(=O)(=O)Nc1cccc(-c2nc(Nc3ccc(F)cc3)c3ccccc3n2)c1 | nt | nt | 4.11µM* | nt | nt | 5.8µM*
COC(=O)c1ccccc1NC(=O)C1=CC(c2ccc3c(c2)OCO3)=NS(=O)(=O)N1C | nt | nt | -5.3% | nt | nt | 2.3%
COc1ccc([C@H]2/C=C\CN(C(=O)C3CCCC3)[C@@H](C)C(=O)N2Cc2ccc(F)cc2)cc1 | -24.8% | 21.5 | 7.31µM* | nt | -19.2% | 13µM*
CC(=O)c1ccc(NS(=O)(=O)c2cccc(S(=O)(=O)c3ccc(Cl)cc3)c2)cc1 | nt | nt | -21.5% | nt | nt | -11.0%
COC(=O)c1cc(=O)n(CCc2ccc(OC)c(OC)c2)c(=Nc2ccc(F)c(Cl)c2)s1 | ? | -104.2* | ? | 14.6µM* | 16.4µM* | ?
COc1ccc(C(=O)NC2CCCc3c2cnn3-c2cc(F)cc(F)c2)c(OC)n1 (stereo not given) | 9.8% | 13.7 | -16.6% | -2.6% | 8.9% | -26.4%
